Source: ChEMBL document CHEMBL3988442, “University of Dundee, Small-Polar-MMV Screening Library” (2021)
For some of these results: Entries with a potency or affinity are not part of this list.

Assays:
Parameters in all cases: scale not given: direction of the effect not stated beside the values
[1] = biological target: Protein translocase subunit SecA (Escherichia coli (strain K12)) (UniProt P10408); assay: Assay to Identify E. coli SecA ATPase Inhibitors; assay type: functional; details: 30 µM
[2] = biological target: T1, Ubiquitin-activating enzyme e1, putative (Leishmania donovani (strain BPK282A1)) (UniProt E9BSI1); assay: Leishmania donovani Ubiquitin Activating Enzyme (LdE1); assay type: functional; details: 30 µM
T1 sequence (whole entry): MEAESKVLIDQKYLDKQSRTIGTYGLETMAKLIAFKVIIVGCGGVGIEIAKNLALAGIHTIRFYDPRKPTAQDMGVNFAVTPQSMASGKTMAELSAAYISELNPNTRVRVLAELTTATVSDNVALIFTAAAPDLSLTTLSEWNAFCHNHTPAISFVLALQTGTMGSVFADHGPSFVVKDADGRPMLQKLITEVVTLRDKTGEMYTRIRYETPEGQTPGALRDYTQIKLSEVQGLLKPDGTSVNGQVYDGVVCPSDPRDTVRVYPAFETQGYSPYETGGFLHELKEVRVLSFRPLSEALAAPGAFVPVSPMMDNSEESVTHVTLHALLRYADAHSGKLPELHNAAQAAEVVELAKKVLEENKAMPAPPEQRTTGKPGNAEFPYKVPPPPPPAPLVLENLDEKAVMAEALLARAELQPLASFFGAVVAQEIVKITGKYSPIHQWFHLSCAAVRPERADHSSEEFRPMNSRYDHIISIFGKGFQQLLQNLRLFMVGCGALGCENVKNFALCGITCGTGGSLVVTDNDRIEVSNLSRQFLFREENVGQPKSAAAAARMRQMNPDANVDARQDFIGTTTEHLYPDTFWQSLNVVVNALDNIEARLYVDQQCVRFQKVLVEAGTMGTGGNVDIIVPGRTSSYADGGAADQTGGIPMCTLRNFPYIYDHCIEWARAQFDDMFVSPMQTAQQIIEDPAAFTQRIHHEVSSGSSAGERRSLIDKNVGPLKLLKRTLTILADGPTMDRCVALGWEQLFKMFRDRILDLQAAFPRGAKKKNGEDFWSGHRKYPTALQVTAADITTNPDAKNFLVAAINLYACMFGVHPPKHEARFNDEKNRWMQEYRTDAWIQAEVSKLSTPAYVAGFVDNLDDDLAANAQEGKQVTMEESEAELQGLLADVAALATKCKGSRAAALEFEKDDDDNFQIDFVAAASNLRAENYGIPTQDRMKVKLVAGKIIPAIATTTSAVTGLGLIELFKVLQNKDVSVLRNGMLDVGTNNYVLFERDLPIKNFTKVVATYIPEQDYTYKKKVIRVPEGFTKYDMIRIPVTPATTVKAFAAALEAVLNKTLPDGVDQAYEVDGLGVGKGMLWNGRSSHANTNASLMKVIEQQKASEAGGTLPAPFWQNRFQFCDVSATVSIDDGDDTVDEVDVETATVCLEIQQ

[3] = biological target: T2, Aspartate--tRNA(Asp/Asn) ligase (Mycobacterium tuberculosis (strain ATCC 25618 / H37Rv)) (UniProt P9WFW3); assay: Assay for Asp RNA synthetase-1 from Mycobacterium tuberculosis; assay type: functional; details: 30 µM; further: in the data most compounds retested in dose-response had high values
T2 sequence (whole entry): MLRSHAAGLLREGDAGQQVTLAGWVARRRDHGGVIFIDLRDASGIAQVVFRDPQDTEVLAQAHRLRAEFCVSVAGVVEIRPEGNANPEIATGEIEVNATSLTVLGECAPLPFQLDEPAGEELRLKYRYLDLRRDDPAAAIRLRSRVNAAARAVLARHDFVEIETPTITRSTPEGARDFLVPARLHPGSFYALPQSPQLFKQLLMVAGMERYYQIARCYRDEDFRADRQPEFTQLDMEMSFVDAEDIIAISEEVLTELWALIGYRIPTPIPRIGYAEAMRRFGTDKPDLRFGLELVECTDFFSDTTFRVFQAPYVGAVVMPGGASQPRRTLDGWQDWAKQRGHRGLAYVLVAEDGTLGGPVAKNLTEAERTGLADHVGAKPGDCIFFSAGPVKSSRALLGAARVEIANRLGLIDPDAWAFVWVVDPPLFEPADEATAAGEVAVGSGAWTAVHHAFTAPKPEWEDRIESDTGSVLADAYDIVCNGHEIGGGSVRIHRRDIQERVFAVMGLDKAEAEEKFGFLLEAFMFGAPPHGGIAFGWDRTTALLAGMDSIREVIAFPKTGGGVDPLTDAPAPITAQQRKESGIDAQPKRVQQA

[4] = biological target: AMP-activated protein kinase, AMPK (Homo sapiens) (UniProt P54646+O43741+P54619+Q9UGJ0+Q9Y478+Q13131+Q9UGI9); assay: AMP-dependent Kinase enzyme assay. An in vitro enzyme assay that detects ADP turnover that is directly proportional to AMPK activity. This uses naive AMPK that is activated during the assay with MK-8722; assay type: functional; details: 30 µM
[5] = biological target: Sialic acid-binding Ig-like lectin 9 (Homo sapiens) (UniProt Q9Y336); assay: Hs-Siglec9 ALPHAscreen SOP 20170721; details: 10 µM
Trypanosoma cruzi = assay: Trypanosoma cruzi phosphomannomutase and mannose-1-phosphate guanylyltransferase assay; assay type: functional; details: 10 µM
[6] = biological target: T3, Arginase-2, mitochondrial (Homo sapiens) (UniProt P78540); assay: in vitro enzyme assay to detect the production of urea directly proportional to the activity of Arginase II; assay type: functional; details: 33.3 µM; further: in the data most compounds retested in dose-response had high values
T3 sequence (whole entry): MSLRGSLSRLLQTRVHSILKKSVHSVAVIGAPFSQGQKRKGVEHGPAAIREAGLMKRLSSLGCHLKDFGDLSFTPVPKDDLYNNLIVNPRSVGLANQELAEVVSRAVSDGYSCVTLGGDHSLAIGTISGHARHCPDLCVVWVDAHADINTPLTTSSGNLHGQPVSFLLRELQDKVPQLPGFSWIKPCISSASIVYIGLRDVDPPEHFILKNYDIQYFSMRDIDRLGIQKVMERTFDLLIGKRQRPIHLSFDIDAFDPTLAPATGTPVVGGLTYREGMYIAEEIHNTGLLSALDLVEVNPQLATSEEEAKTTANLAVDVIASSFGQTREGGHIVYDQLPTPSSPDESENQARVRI

[7] = biological target: T4, Proteasome subunit beta (Trypanosoma cruzi) (UniProt O96673); assay: Trypanosoma cruzi proteasome chymotrypsin-like activity (TcProtChymo) assay.; further: in the data most compounds retested in dose-response had high values; assay type: functional; details: 9.37 µM
T4 sequence (whole entry): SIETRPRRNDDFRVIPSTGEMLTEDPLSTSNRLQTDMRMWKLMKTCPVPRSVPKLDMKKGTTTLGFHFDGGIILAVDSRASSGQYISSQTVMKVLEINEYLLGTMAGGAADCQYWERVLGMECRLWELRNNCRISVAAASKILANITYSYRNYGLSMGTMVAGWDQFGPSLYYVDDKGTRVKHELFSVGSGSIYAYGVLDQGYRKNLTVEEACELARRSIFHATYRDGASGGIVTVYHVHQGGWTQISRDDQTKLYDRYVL

Homo sapiens = species: Homo sapiens; assay: To identify inhibition of the IFN signalling (Jak-Stat) pathway via expression of an eGFP reporter gene under the control of an IFN-stimulated response element (ISRE) containing MxA promoter.; assay type: functional; details: 30 µM
[8] = biological target: Shiga toxin 2 (Escherichia coli O157:H7) (UniProt P09385+P09386); assay: E. coli 0.157:H7 Shiga Toxin SOP - stx2 screening assay; assay type: functional; details: 30 µM
[9] = biological target: T5, Tyrosyl-tRNA synthetase, putative (Trypanosoma cruzi (strain CL Brener)) (UniProt Q4DSP6); assay: Trypanosoma cruzi tyrosyl tRNA synthetase (TcYRS) _High Tyrosine SOP; assay type: functional; details: 30 µM; further: in the data most compounds retested in dose-response had high values
T5 sequence (whole entry): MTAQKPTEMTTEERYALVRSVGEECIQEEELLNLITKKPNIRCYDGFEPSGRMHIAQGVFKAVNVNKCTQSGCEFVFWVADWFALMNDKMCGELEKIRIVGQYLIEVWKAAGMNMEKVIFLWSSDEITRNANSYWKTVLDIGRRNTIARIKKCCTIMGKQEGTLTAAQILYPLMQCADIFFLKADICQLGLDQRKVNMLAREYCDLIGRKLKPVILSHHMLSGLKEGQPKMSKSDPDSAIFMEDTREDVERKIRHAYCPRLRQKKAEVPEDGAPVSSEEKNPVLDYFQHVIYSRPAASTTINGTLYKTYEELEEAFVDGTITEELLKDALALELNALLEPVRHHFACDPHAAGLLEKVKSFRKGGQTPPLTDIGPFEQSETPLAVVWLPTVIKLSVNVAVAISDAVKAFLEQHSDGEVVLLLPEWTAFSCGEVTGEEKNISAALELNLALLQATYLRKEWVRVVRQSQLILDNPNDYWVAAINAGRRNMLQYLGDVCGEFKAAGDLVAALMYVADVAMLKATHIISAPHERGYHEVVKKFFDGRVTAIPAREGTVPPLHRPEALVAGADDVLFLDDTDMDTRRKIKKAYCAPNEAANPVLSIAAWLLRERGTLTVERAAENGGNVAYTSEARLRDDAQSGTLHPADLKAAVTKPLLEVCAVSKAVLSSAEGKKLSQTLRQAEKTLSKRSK

[10] = biological target: T5, Tyrosyl-tRNA synthetase, putative (Trypanosoma cruzi (strain CL Brener)); assay: Trypanosoma cruzi tyrosyl tRNA synthetase (TcYRS) SOP; assay type: functional; details: 30 µM
[11] = biological target: Chromo domain-containing protein 1 (Saccharomyces cerevisiae (strain ATCC 204508 / S288c) (Baker's yeast)) (UniProt P32657); assay: ScCHD-1 Enzyme Inhibition Assay; assay type: functional; details: 30 µM; further: in the data most compounds retested in dose-response had high values
Sequence of Chromo domain-containing protein 1 (Saccharomyces cerevisiae (strain ATCC 204508 / S288c) (Baker's yeast)) (P32657 whole entry, the tested form may be a part): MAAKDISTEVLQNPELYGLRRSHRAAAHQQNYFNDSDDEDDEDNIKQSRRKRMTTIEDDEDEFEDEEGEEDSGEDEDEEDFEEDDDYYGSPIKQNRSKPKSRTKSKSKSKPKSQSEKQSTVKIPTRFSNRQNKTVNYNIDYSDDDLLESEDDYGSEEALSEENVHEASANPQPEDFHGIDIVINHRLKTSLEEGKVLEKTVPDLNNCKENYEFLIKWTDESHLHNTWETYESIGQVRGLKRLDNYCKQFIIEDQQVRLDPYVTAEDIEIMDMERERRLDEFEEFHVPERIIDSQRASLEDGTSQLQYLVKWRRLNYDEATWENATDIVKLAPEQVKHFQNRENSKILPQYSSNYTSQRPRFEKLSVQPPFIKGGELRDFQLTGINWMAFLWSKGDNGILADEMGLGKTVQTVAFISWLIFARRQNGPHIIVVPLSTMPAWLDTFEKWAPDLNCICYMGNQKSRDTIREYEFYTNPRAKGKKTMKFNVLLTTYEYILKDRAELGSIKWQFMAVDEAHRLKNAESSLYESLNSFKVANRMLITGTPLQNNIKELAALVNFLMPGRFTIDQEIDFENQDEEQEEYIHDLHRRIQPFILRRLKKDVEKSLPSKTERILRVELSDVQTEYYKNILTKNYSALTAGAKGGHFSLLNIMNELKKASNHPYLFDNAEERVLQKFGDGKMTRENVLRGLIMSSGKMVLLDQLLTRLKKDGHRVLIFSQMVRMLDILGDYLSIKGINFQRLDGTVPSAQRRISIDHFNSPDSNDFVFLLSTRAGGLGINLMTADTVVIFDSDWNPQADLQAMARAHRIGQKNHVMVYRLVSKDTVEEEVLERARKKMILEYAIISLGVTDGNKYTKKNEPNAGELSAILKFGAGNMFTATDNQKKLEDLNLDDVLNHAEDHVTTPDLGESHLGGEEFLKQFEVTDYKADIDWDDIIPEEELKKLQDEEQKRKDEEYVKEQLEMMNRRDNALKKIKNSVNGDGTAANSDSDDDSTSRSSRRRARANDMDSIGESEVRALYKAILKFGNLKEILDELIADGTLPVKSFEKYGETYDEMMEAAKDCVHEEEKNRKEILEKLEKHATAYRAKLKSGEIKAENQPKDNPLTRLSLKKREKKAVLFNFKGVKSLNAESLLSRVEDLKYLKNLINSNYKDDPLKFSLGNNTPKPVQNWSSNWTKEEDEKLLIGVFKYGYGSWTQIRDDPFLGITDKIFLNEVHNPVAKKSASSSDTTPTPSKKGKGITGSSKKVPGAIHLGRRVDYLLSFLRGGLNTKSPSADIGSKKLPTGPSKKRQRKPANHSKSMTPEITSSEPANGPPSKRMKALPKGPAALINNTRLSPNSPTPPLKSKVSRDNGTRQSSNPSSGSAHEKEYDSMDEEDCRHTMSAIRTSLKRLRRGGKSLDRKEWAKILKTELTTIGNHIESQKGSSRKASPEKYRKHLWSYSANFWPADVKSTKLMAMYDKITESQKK

Sequence of Sialic acid-binding Ig-like lectin 9 (Homo sapiens) (Q9Y336 whole entry): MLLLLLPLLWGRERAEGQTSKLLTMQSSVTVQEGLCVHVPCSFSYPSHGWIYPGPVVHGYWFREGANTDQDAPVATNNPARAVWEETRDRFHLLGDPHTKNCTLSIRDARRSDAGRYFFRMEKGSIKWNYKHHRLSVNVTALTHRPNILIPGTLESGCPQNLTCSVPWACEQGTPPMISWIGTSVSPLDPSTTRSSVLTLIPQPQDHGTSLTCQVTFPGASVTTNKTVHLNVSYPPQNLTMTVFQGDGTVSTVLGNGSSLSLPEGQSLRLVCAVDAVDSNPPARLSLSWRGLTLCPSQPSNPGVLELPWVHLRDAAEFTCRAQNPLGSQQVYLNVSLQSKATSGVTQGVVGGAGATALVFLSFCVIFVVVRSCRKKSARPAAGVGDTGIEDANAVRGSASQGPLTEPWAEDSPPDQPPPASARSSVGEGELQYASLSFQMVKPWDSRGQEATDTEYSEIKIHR
Sequence of Protein translocase subunit SecA (Escherichia coli (strain K12)) (P10408 whole entry): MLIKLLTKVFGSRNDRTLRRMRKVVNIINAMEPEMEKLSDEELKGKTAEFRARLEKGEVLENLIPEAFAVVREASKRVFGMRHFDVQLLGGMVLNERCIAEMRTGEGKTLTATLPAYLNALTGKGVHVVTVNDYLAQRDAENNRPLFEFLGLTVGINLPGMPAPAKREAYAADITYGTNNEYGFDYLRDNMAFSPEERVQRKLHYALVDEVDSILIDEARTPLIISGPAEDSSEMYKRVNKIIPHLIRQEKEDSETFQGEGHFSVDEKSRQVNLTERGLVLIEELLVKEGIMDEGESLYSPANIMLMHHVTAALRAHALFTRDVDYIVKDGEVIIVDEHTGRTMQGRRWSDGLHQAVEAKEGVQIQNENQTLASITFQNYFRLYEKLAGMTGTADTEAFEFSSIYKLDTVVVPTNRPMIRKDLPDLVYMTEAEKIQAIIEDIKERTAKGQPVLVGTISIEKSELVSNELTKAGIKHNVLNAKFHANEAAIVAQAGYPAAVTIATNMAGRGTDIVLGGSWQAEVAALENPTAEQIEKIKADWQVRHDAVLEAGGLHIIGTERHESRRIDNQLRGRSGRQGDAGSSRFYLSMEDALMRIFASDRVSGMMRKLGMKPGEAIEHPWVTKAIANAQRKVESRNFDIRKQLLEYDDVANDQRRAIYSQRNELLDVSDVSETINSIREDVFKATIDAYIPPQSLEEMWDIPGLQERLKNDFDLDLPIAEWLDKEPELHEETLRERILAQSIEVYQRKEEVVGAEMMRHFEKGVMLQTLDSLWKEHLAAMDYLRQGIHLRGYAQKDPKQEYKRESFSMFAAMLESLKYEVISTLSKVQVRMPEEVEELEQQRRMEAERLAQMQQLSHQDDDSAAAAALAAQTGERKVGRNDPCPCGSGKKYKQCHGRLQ

| Structure (SMILES) | Percent Effect [1] | Percent Effect [2] | Percent Effect [3] | Percent Effect [4] | Percent Effect [5] | Percent Effect (Trypanosoma cruzi) | Percent Effect [6] | Percent Effect [7] | Percent Effect (Homo sapiens) | Percent Effect [8] | Percent Effect [9] | Percent Effect [10] | Percent Effect [11] |
| --- | --- | --- | --- | --- | --- | --- | --- | --- | --- | --- | --- | --- | --- |
| CN(C)c1ncc2c(n1)C1(CCN(Cc3ccccc3)C1)COC2 (stereo not given) | -2.14% | -5.48% | -5.72% | 3.1% | 1.95% | 2.78% | 1.2% | 10.9% | -0.512% | -67% | 5.21% | 3.7% | -6.91% |
| O=C1CSC(c2ccsc2)c2sccc2N1 (stereo not given) | -4.83% | -57.3% | 4.27% | 7.24% | 10.3% | -3.34% | -4.4% | 7.21% | 6.1% | 5.43% | -1.06% | -2.56% | 106% |
| c1cncc(CO[C@H]2CO[C@@]3(CCN(Cc4ccoc4)C3)C2)c1 | -2.55% | -1.33% | -2.79% | 7.6% | 8.75% | -4.32% | -6.16% | 12.6% | 2.27% | -19.8% | 2.12% | -2.56% | 1.04% |
| Fc1cnc(N2CCO[C@H]3CN(CC4CCC4)C[C@H]32)nc1 | -5.78% | 16% | -2.5% | -5.38% | 0.543% | 1.93% | -59.3% | 14.5% | 5.62% | -17.2% | -4.17% | 17.5% | -17.8% |
| O=C1CC[C@@H]2[C@@H](CCN2Cc2ccncc2)N1c1ccccc1 | -3.22% | -8% | 0.204% | -13.7% | 8.87% | -2.7% | 0.896% | 11.1% | -5.31% | -8.6% | 5.21% | 7.5% | -2.91% |
| c1cc(CO[C@@H]2CC[C@H]3[C@H]2OCCN3CC2CCOCC2)ccn1 | 1.51% | 16.2% | 5.55% | 7.58% | -13.8% | -4.79% | -0.319% | 3.51% | 45.1% | -7.6% | 2.16% | 10.3% | -9.05% |
| c1cc(COC[C@@H]2CCC[C@@]23CNCCO3)ccn1 | -6.97% | 8.11% | 4.08% | 91.3% | -11.6% | -6.94% | -3.5% | 10.7% | 2.47% | -12.9% | -3.24% | 0% | -2.52% |
| c1csc(CN2CC[C@H]3C[C@H](c4ccncn4)O[C@@H]3C2)c1 | 2.89% | 13% | 2.7% | 9.99% | -6.78% | -7.99% | 5.81% | 19.7% | 13.8% | -7.55% | 2.12% | 6.41% | -8.13% |
| CCOCC(O)CN1CCN(C(=O)Cc2ccccc2Cl)CC1 (stereo not given) | -5.33% | 0% | -2.7% | 8.88% | -1.32% | -8.08% | 4.21% | 9.36% | 14% | 19.1% | 0.49% | -2.44% | -1.37% |
| CC(C)N1CCOCC2(CN(Cc3ccccn3)CCO2)C1 (stereo not given) | -1.27% | 10.4% | 5.23% | 2.61% | -0.373% | -2.86% | 5.81% | 3.65% | 5.84% | -12.2% | 6.35% | 3.85% | -3.65% |
